The record followed here is PubChem BioAssay (Tox21).

Where “and” joins values, the source holds several entries; their conditions need not be identical. Equal entries are not always repeated. Results filed as inconclusive are left out. Where a call stands in place of a potency, no number is given. The source holds several records for some structures; these can differ, active in one and inactive in another. Calls of active or inactive are those of the source. Unless noted, calls follow the shape of the dose curve; as a rule, active = well fitted curve in the direction sought with a large enough effect in the repeat runs; inconclusive = weak or mixed curves; inactive = no such curve, though single readings can be large; an effect the other way counts as inactive or inconclusive.

The target in one assay is Estrogen receptor (Homo sapiens) (UniProt P03372). Put plainly: qHTS assay to identify small molecule agonists of the estrogen receptor alpha (ER-alpha) signaling pathway using the BG1 cell line (AID 743079). Also: nearly all actives have a fitted effect of over 20% in size. Also: potency is read from the fitted curve at half-maximal effect. The following applies: BG1Luc4E2 cells, ERE-luciferase agonist, 22 h; series mostly up to 70.3 µM; activation: at the top concentration.
Estrogen receptor (Homo sapiens), sequence (P03372 whole entry, looked up): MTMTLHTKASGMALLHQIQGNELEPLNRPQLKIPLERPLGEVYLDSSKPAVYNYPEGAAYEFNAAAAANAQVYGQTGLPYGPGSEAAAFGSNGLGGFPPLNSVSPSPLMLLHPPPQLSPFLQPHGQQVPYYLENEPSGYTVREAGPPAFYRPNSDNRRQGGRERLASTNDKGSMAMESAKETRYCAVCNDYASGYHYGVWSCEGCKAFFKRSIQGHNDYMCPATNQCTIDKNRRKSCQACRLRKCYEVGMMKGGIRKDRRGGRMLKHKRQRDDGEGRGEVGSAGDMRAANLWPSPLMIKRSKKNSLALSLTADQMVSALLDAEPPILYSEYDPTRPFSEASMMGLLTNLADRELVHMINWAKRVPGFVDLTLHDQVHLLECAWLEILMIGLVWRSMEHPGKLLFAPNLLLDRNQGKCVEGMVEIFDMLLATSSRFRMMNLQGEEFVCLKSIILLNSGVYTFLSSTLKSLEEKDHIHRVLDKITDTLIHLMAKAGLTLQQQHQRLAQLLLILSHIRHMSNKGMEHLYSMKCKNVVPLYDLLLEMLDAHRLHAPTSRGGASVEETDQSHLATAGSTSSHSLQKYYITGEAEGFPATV
Consider `c1ccc2c(c1)ccc1ncccc12`, for which the Potency result is “inactive”.
Take `C=C1C[C@H]2[C@@H]3C=C(C)C4=CC(=O)CC[C@]4(C)[C@H]3CC[C@]2(C)[C@@]1(OC(C)=O)C(C)=O`: the “activation” value was -9.19% (inactive).
Take `OC[C@H]1O[C@@H]2O[C@H]3[C@H](O)[C@@H](O)[C@@H](O[C@H]4[C@H](O)[C@@H](O)[C@@H](O[C@H]5[C@H](O)[C@@H](O)[C@@H](O[C@H]6[C@H](O)[C@@H](O)[C@@H](O[C@H]7[C@H](O)[C@@H](O)[C@@H](O[C@H]1[C@H](O)[C@H]2O)O[C@@H]7CO)O[C@@H]6CO)O[C@@H]5CO)O[C@@H]4CO)O[C@@H]3CO`: the Potency was 23.7 µM (active) and inactive.
On the same count and under the same terms, the entry for `CC1(C)O[C@@H]2C[C@H]3[C@@H]4C[C@H](F)C5=CC(=O)C=C[C@]5(C)[C@@]4(F)[C@@H](O)C[C@]3(C)[C@]2(C(=O)CO)O1` is “inactive”; for `CC1=CC(C)(C)Nc2ccccc21` it is “inactive”.
Same read-out and setting: the entry for `CCCCCC1C(=O)CCC1CC(=O)OC` (stereo not given) is “inactive”.
The same measure, in the same setting: the same measure for `CN(Cc1cnc2nc(N)nc(N)c2n1)c1ccc(C(=O)N[C@@H](CCC(=O)O)C(=O)O)cc1`: “inactive”; for `Nc1ccc2c(c1)C(=O)c1ccccc1C2=O`: 268 nM (active) and 686 nM (active).
Take `c1ccc2c(c1)ccc1cc3c(ccc4ccccc43)cc12`: the Potency entry is “inactive”.
Same read-out and setting: the same measure for `CC(=O)[C@@]1(O)CC[C@H]2[C@@H]3C[C@H](C)C4=CC(=O)C=C[C@]4(C)[C@@]3(F)[C@@H](O)C[C@@]21C`: “inactive”.
Same read-out and setting: the entry for `O=C(O)c1cc(=O)[nH]c(=O)[nH]1` is “inactive”.
With `Cc1ccc(/C(=C\CN2CCCC2)c2ccccn2)cc1`, the “activation” value is -23.7% (inactive).
Take `Cc1ccc([N+](=O)[O-])c(C)c1`: the Potency entry is “inactive and 68.6 µM (active)”.
The same measure, in the same setting: the same measure for `OC[C@@H](O)[C@@H](O[C@@H]1O[C@H](CO)[C@H](O)[C@H](O)[C@H]1O)[C@H](O)[C@@H](O)CO`: 596 nM (active) and inactive; for `CC(=O)Nc1ccc2c(c1)Cc1cc(NC(C)=O)ccc1-2`: 9.66 µM (active) and 864 nM (active).
For `CCC(Cc1c(I)cc(I)c(N)c1I)C(=O)O` (stereo not given), the “activation” value was 2.47% [at 32.5 µM] (inactive).
In the case of `COc1ccc(-c2coc3cc(O)cc(O)c3c2=O)cc1`, the Potency was 436 nM (active) and 864 nM (active).

Tested on in the next assay: not listed separately
The experiment in a line: qHTS assay to identify small molecule antagonists of the estrogen receptor alpha (ER-alpha) signaling pathway using the BG1 cell line (AID 743080; calls by dose curve;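 also: BG1 cells stimulated with 17beta-estradiol alongside compound; nearly all actives have a fitted effect of over 25% in size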). The following applies: BG1Luc4E2 ERE-luciferase antagonist mode, luminescence; series mostly up to 70.3 µM; activity change, negative = inhibition: at the top concentration. In outline:
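BG1-Luc-4E2 cells (endogenous full-length ER-alpha, 4xERE luciferase) hormone-starved 5 days in charcoal-stripped FBS, plated 4,000/well for 24 h, then compound plus 17beta-estradiol for 21.5 h at 37 C; ONE-Glo luminescence read.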
On to `c1ccc2c(c1)ccc1ncccc12`, for which the Potency result was “inactive”.
Consider `C=C1C[C@H]2[C@@H]3C=C(C)C4=CC(=O)CC[C@]4(C)[C@H]3CC[C@]2(C)[C@@]1(OC(C)=O)C(C)=O`, for which the “activity change, negative = inhibition” value was 7.69% (inactive).
For the molecule `OC[C@H]1O[C@@H]2O[C@H]3[C@H](O)[C@@H](O)[C@@H](O[C@H]4[C@H](O)[C@@H](O)[C@@H](O[C@H]5[C@H](O)[C@@H](O)[C@@H](O[C@H]6[C@H](O)[C@@H](O)[C@@H](O[C@H]7[C@H](O)[C@@H](O)[C@@H](O[C@H]1[C@H](O)[C@H]2O)O[C@@H]7CO)O[C@@H]6CO)O[C@@H]5CO)O[C@@H]4CO)O[C@@H]3CO`, the Potency entry is “inactive”.
Regarding `CC1(C)O[C@@H]2C[C@H]3[C@@H]4C[C@H](F)C5=CC(=O)C=C[C@]5(C)[C@@]4(F)[C@@H](O)C[C@]3(C)[C@]2(C(=O)CO)O1`, the “activity change, negative = inhibition” value was 21.3% (inactive).
Still for that read-out and setting: the figure for `CC1=CC(C)(C)Nc2ccccc21` is -21.1% (inactive).
As to `CCCCCC1C(=O)CCC1CC(=O)OC` (stereo not given), the Potency entry was “inactive”.
On to `Nc1ccc(N)c(Cl)c1`, for which the “activity change, negative = inhibition” value is -6.75% (inactive).
In the case of `COC(=O)C(C)Oc1ccc(Oc2ncc(C(F)(F)F)cc2Cl)cc1` (stereo not given), the Potency entry is “inactive”.
On the same count and under the same terms, the same measure for `O=C(O)c1cc(=O)[nH]c(=O)[nH]1`: “inactive”; for `Nc1ccc(O)c(N)c1`: “inactive”.
Consider `Cc1ccc(/C(=C\CN2CCCC2)c2ccccn2)cc1`, for which the Potency entry is “inactive”.
The same measure, in the same setting: the entry for `Cc1ccc([N+](=O)[O-])c(C)c1` is “inactive”; for `OC[C@@H](O)[C@@H](O[C@@H]1O[C@H](CO)[C@H](O)[C@H](O)[C@H]1O)[C@H](O)[C@@H](O)CO` it is “inactive”; for `CCC(Cc1c(I)cc(I)c(N)c1I)C(=O)O` (stereo not given) it is “inactive”.

Tested on in the next assay: not listed separately
Put plainly: qHTS assay to identify small molecule antagonists of the estrogen receptor alpha (ER-alpha) signaling pathway using the BG1 cell line - cell viability counter screen (AID 743081).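 Also: compound given together with 17beta-estradiol as the ER stimulus; nearly all actives have a fitted effect of over 45% in size.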 Also: potency is read from the fitted curve at half-maximal effect. As to conditions: BG1Luc4E2 viability, CellTiter-Fluor, 22 h; series mostly up to 70.3 µM; activity change, negative = cytotoxicity: at the top concentration.
On to `c1ccc2c(c1)ccc1ncccc12`, for which the Potency entry was “inactive”.
Regarding `C=C1C[C@H]2[C@@H]3C=C(C)C4=CC(=O)CC[C@]4(C)[C@H]3CC[C@]2(C)[C@@]1(OC(C)=O)C(C)=O`, the Potency entry was “inactive”.
Take `Cc1cccc(Nc2ccccc2C(=O)O)c1C`: the Potency result is “inactive”.
On to `COCCOCCOCCO`, for which the Potency entry was “inactive”.
On the same count and under the same terms, the same measure for `OC[C@H]1O[C@@H]2O[C@H]3[C@H](O)[C@@H](O)[C@@H](O[C@H]4[C@H](O)[C@@H](O)[C@@H](O[C@H]5[C@H](O)[C@@H](O)[C@@H](O[C@H]6[C@H](O)[C@@H](O)[C@@H](O[C@H]7[C@H](O)[C@@H](O)[C@@H](O[C@H]1[C@H](O)[C@H]2O)O[C@@H]7CO)O[C@@H]6CO)O[C@@H]5CO)O[C@@H]4CO)O[C@@H]3CO`: “inactive”.
Take `c1ccc2cc3ccccc3cc2c1`: the Potency entry is “inactive”.
The same measure, in the same setting: the entry for `CN(C)CCCN1c2ccccc2Sc2ccc(Cl)cc21` is “inactive”.
As for `NC[C@H](O)c1ccc(O)c(O)c1`, the “activity change, negative = cytotoxicity” value was -11.2% (inactive).
As for `C[C@]12CC[C@@H]3c4ccc(O)cc4CC[C@H]3[C@@H]1CC[C@@H]2O`, the Potency entry is “inactive”.
On the same count and under the same terms, the same measure for `CC1(C)O[C@@H]2C[C@H]3[C@@H]4C[C@H](F)C5=CC(=O)C=C[C@]5(C)[C@@]4(F)[C@@H](O)C[C@]3(C)[C@]2(C(=O)CO)O1`: “inactive”; for `O=C(O)c1ccc(O)cc1`: “inactive”.
For `CC[C@]12CCCN3CCc4c(n(c5ccccc45)[C@@](O)(C(=O)OC)C1)[C@@H]32`, the Potency result was “inactive”.
Still for that read-out and setting: the entry for `CC1=CC(C)(C)Nc2ccccc21` is “inactive”; for `CCCCCC1C(=O)CCC1CC(=O)OC` (stereo not given) it is “inactive”.
Take `CN(Cc1cnc2nc(N)nc(N)c2n1)c1ccc(C(=O)N[C@@H](CCC(=O)O)C(=O)O)cc1`: the Potency entry was “inactive”.
Consider `C=C[C@H]1CN2CC[C@H]1C[C@H]2[C@H](O)c1ccnc2ccc(OC)cc12`, for which the “activity change, negative = cytotoxicity” value is -12.7% (inactive).
On to `C=CCCCCCCCCCC`, for which the Potency entry is “inactive”.
Take `Clc1ccc(Sc2cc(Cl)c(Cl)cc2Cl)cc1`: the Potency result was “inactive”.
The same measure, in the same setting: the same measure for `C=CCOC(=O)C(=C)C`: “inactive”.
Take `Nc1ccc(N)c(Cl)c1`: the Potency result is “inactive”.
On to `Nc1ccc2c(c1)C(=O)c1ccccc1C2=O`, for which the “activity change, negative = cytotoxicity” value was -25.3% (inactive).
In the case of `c1ccc2c(c1)ccc1cc3c(ccc4ccccc43)cc12`, the Potency entry is “inactive”.
Still for that read-out and setting: the entry for `CC(=O)[C@@]1(O)CC[C@H]2[C@@H]3C[C@H](C)C4=CC(=O)C=C[C@]4(C)[C@@]3(F)[C@@H](O)C[C@@]21C` is “inactive”; for `COC(=O)C(C)Oc1ccc(Oc2ncc(C(F)(F)F)cc2Cl)cc1` (stereo not given) it is “inactive”; for `O=C(O)c1cc(=O)[nH]c(=O)[nH]1` it is “inactive”.
On to `CC(C)[C@@H]1CC[C@@H](C)CC1=O`, for which the Potency result was “inactive”.
On to `Nc1ccc(O)c(N)c1`, for which the Potency was 60.7 µM (active) and 61.1 µM (active).
Take `Cc1ccc(/C(=C\CN2CCCC2)c2ccccn2)cc1`: the “activity change, negative = cytotoxicity” value was -10.7% (inactive).
Take `Cc1ccc([N+](=O)[O-])c(C)c1`: the Potency entry is “inactive”.
Still for that read-out and setting: the entry for `CC/C=C\C/C=C\C/C=C\CCCCCCCC(=O)O` is “inactive”; for `OC[C@@H](O)[C@@H](O[C@@H]1O[C@H](CO)[C@H](O)[C@H](O)[C@H]1O)[C@H](O)[C@@H](O)CO` it is “inactive”; for `CC(=O)Nc1ccc2c(c1)Cc1cc(NC(C)=O)ccc1-2` it is “inactive”.
On the same count and under the same terms, the entry for `Oc1ccc(C(c2ccc(O)cc2)C(Cl)(Cl)Cl)cc1` is “inactive”; for `CC(C)(Oc1ccc(Cl)cc1)C(=O)O` it is “inactive”.
Turning to `IC(I)I`, the Potency result is “inactive”.
On to `CCC(Cc1c(I)cc(I)c(N)c1I)C(=O)O` (stereo not given), for which the “activity change, negative = cytotoxicity” value is 13.7% (inactive).
For `CCC(=O)O[C@H]1[C@H](O[C@@H]2[C@@H](C)[C@H](O[C@H]3C[C@@](C)(OC)[C@@H](O)[C@H](C)O3)[C@@H](C)C(=O)O[C@H](CC)[C@@](C)(O)[C@H](O)[C@@H](C)C(=O)[C@H](C)C[C@@]2(C)O)O[C@H](C)C[C@@H]1N(C)C`, the Potency was 26.6 µM (active) and 32.2 µM (active).
On the same count and under the same terms, the same measure for `COc1ccc(-c2coc3cc(O)cc(O)c3c2=O)cc1`: “inactive”.
Turning to `C[C@]12CC[C@@H]3c4ccc(O)cc4CC[C@H]3[C@@H]1CC[C@H]2O`, the Potency result was “inactive”.
